Assay results as given in PubChem BioAssay AID1159580 (chemical genetic matrix, 2015).
In all, about 5,500 compounds went through this assay and about 2,000 (36%) were called active. Roughly 18% stayed inconclusive and do not appear here. Rule as the data show it: active = normalized growth mostly below about 0.91 (no sharp cut-off); inconclusive = no clear call, values can overlap the other calls; inactive = mostly above about 0.92. Some of the results follow.

Test: chemical genetic growth profiling, strain panel (AID 1159580);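 also: tested at 20 µM; growth read once vehicle control cultures reached saturation at 30 °C; 1 = growth at the plate median or of vehicle wells; lower values mean less growth of the strain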
Settings: S. cerevisiae deletion strains, growth OD

Measured: normalized growth

c1ccc2nc(N3CCNCC3)ccc2c1
inactive: locus YAL013W, strain DEP1, active compounds read low 0.992 | locus YAL021C, strain ccr4, active compounds read low 0.997 | locus YAL026C, strain drs2, active compounds read low 0.989 | locus YAL030W, strain snc1, active compounds read low 0.999 | locus YAL040C, strain CLN3, active compounds read low 1.02 | locus YBL061C, strain skt5, active compounds read low 1.01 | locus YBR009C, strain hhf1, active compounds read low 1.01 | locus YBR023C, strain chs3, active compounds read low 1.01 | locus YBR171W, strain sec66, active compounds read low 0.985 | locus YBR231C, strain swc5, active compounds read low 1.02 | locus YBR279W, strain paf1, active compounds read low 1.01 | locus YCL011C, strain gbp2, active compounds read low 0.97 | locus YCL016C, strain dcc1, active compounds read low 1.01 | locus YCL061C, strain MRC1 (second series), active compounds read low 1 | locus YCL061C, strain MRC1, active compounds read low 0.981 | locus YCL069W, strain vba3, active compounds read low 0.982 | locus YCR088W, strain abp1, active compounds read low 0.984 | locus YDL005C, strain med2, active compounds read low 1.01 | locus YDL040C, strain nat1, active compounds read low 1.01 | locus YDR001C, strain nth1, active compounds read low 0.982 | locus YDR069C, strain doa4, active compounds read low 0.975 | locus YDR137W, strain rgp1, active compounds read low 1.09 | locus YDR159W, strain sac3, active compounds read low 0.985 | locus YDR195W, strain ref2 1.01 | locus YDR297W, strain sur2, active compounds read low 1 | locus YDR334W, strain swr1, active compounds read low 1.01 | locus YDR335W, strain msn5, active compounds read low 1 | locus YDR363W, strain ESC2, active compounds read low 0.97 | locus YDR392W, strain spt3, active compounds read low 0.976 | locus YEL003W, strain gim4, active compounds read low 0.971 | locus YEL037C, strain rad23, active compounds read low 0.987 | locus YEL061C, strain CIN8 (second series), active compounds read low 0.988 | locus YER002W, strain NOP16, active compounds read low 1.03 | locus YER015W, strain faa2, active compounds read low 0.995 | locus YER016W, strain bim1, active compounds read low 1.01 | locus YER111C, strain swi4, active compounds read low 0.99 | locus YER155C, strain BEM2 (second series), active compounds read low 0.957 | locus YFR010W, strain ubp6, active compounds read low 0.985 | locus YGL167C, strain pmr1, active compounds read low 1.01 | locus YGL173C, strain kem1, active compounds read low 1.01 | locus YGL227W, strain vid30, active compounds read low 0.979 | locus YGL240W, strain doc1, active compounds read low 0.998 | locus YGL253W, strain hxk2, active compounds read low 1.01 | locus YGR078C, strain PAC10, active compounds read low 1.01 | locus YHR013C, strain ard1, active compounds read low 0.966 | locus YHR027C, strain rpn1, active compounds read low 1.01 | locus YHR030C, strain SLT2, active compounds read low 0.982 | locus YHR079C, strain IRE1, active compounds read low 0.993 | locus YHR142W, strain chs7, active compounds read low 0.968 | locus YJL092W, strain hpr5, active compounds read low 0.978 | locus YJL095W, strain BCK1 (second series), active compounds read low 1.01 | locus YJL095W, strain BCK1, active compounds read low 0.999 | locus YJL115W, strain asf1, active compounds read low 0.994 | locus YJL129C, strain trk1, active compounds read low 0.947 | locus YJL154C, strain vps35, active compounds read low 0.977 | locus YJL164C, strain tpk1, active compounds read low 1.01 | locus YJL166W, strain qcr8, active compounds read low 1.01 | locus YJL187C, strain SWE1, active compounds read low 1 | locus YJR066W, strain TOR1, active compounds read low 0.962 | locus YKL160W, strain elf1, active compounds read low 1 | locus YKR026C, strain gcn3, active compounds read low 0.981 | locus YKR091W, strain srl3, active compounds read low 1 | locus YLL001W, strain dnm1, active compounds read low 1.01 | locus YLL026W, active compounds read low 1 | locus YLL041C, strain sdh2, active compounds read low 1.01 | locus YLR027C, strain aat2, active compounds read low 1 | locus YLR113W, strain HOG1, active compounds read low 1.01 | locus YLR221C, strain rsa3, active compounds read low 1 | locus YLR258W, strain gsy2, active compounds read low 1.01 | locus YLR262C, strain YPT6 (second series), active compounds read low 1.03 | locus YLR320W, strain mms22, active compounds read low 1.02 | locus YLR342W, strain FKS1, active compounds read low 1.02 | locus YLR357W, strain rsc2, active compounds read low 1.04 | locus YLR370C, strain arc18, active compounds read low 1.01 | locus YLR384C, strain iki3, active compounds read low 1.01 | locus YML120C, strain ndi1, active compounds read low 1 | locus YMR058W, strain fet3, active compounds read low 0.989 | locus YMR125W, strain sto1, active compounds read low 0.99 | locus YMR129W, active compounds read low 0.99 | locus YMR205C, strain PFK2, active compounds read low 1 | locus YMR231W, strain pep5, active compounds read low 1.01 | locus YMR307W, strain GAS1, active compounds read low 1.01 | locus YNL071W, strain lat1, active compounds read low 0.999 | locus YNL128W, strain TEP1, active compounds read low 1.01 | locus YNL153C, strain GIM3, active compounds read low 0.958 | locus YNL175C, strain NOP13, active compounds read low 1.02 | locus YNL183C, strain NPR1, active compounds read low 0.95 | locus YNL197C, strain WHI3, active compounds read low 0.998 | locus YNL209W, strain ssb2, active compounds read low 0.998 | locus YNL224C, strain SQS1, active compounds read low 1.01 | locus YNL248C, strain rpa49, active compounds read low 0.996 | locus YNL322C, strain KRE1 (second series), active compounds read low 1 | locus YNR049C, strain mso1, active compounds read low 1 | locus YOR001W, strain rrp6, active compounds read low 0.995 | locus YOR070C, strain gyp1, active compounds read low 1 | locus YOR080W, strain dia2, active compounds read low 1 | locus YOR083W, strain WHI5 (second series), active compounds read low 1.02 | locus YOR083W, strain WHI5, active compounds read low 1.01 | locus YOR106W, strain vam3, active compounds read low 1.01 | locus YOR231W, strain MKK1, active compounds read low 0.99 | locus YOR265W, strain rbl2, active compounds read low 1 | locus YOR270C, strain vph1, active compounds read low 0.987 | locus YOR290C, strain snf2, active compounds read low 0.975 | locus YPL051W, strain arl3, active compounds read low 1.02 | locus YPL055C, strain LGE1, active compounds read low 0.988 | locus YPL078C, strain atp4, active compounds read low 0.984 | locus YPL106C, strain sse1, active compounds read low 1 | locus YPL240C, strain hsp82, active compounds read low 1.01 | locus YPL256C, strain CLN2, active compounds read low 0.988
